Experiments:
[1] = test system: Vero E6 infected with SARS-CoV-2; test: morphology score (similarity to uninfected cells); higher = more like uninfected cells; conditions: 24 h
[2] = test system: Vero E6 infected with SARS-CoV-2; test: SARS-CoV-2 infection rate relative to infected DMSO; higher = more infection, active = 60 or less; conditions: 24 h

Row | Structure (SMILES) | morphology score [1] | SARS-CoV-2 infection rate [2]
1 | CC(C)(CO)c1cc2cc(NC(=O)C3(c4ccc5c(c4)OC(F)(F)O5)CC3)c(F)cc2n1C[C@@H](O)CO [tezacaftor] (10 µM) | -0.0125 | 108% (inactive)
2 | N[C@H](CO)C(=O)O [D-serine] (10 µM) | 0.0301 | 104% (inactive)
3 | Nc1nc(OCC2CCCCC2)c2nc[nH]c2n1 (10 µM) | 0.0911 | 90.5% (inactive)
4 | NC(=O)NCCN1CCN(c2cccc(C(F)(F)F)c2)CC1 [fluprazine] (10 µM) | 0.0715 | 106% (inactive)
5 | CS(=O)(=O)c1ccc([C@@H](CC2CCCC2)C(=O)Nc2nccs2)cc1 (10 µM) | 0.0357 | 104% (inactive)
6 | CO/N=C1\C[C@]2(C[C@@H]3C[C@@H](C/C=C(\C)C[C@@H](C)/C=C/C=C4\CO[C@@H]5[C@H](O)C(C)=C[C@@H](C(=O)O3)[C@]45O)O2)O[C@H](/C(C)=C/C(C)C)[C@H]1C [moxidectin] (10 µM) | 0.272 | 98.5% (inactive)
7 | CN(C)C1CCN(C(=O)c2ccc(NC(=O)Nc3ccc(-c4nc(N5CCOCC5)nc(N5CCOCC5)n4)cc3)cc2)CC1 (10 µM) | -0.0113 | 115% (inactive)
8 | CCC[C@@H]1CC2=CC(=O)CC[C@]2(C)[C@H]2CC[C@@]3(C)[C@@H](CC[C@@]3(O)CCC(=O)O)[C@H]12 (10 µM) | 0.105 | 104% (inactive)
9 | Cc1ccc(C(=O)NCCCCCC(=O)Nc2ccccc2N)cc1 (0.833333 µM) | -0.0541 | 120% (inactive)
10 | CC(=O)O/N=C1\C(=O)N(Cc2cc(Cl)ccc2Cl)c2ccc(Cl)cc21 (10 µM) | 0.395 | 76% (inactive)
11 | CCOC(=O)[C@H](Cc1ccc([N+](=O)[O-])cc1)NC(=O)c1ccccc1 (10 µM) | 0.37 | 84.5% (inactive)
12 | CCC1=C(C)CN(C(=O)NCCc2ccc(S(=O)(=O)NC(=O)N[C@H]3CC[C@H](C)CC3)cc2)C1=O [glimepiride] (10 µM) | 0.152 | 99% (inactive)
13 | COc1cc(C(=O)NC2CCN(C)CC2)c(F)cc1Nc1ncc2c(n1)N(C1CCCC1)CC(F)(F)C(=O)N2C (0.833333 µM) | -0.193 | 100% (inactive)
14 | Cc1c(N(C)C)c(=O)n(-c2ccccc2)n1C [amidopyrine] (10 µM) | -0.0419 | 110% (inactive)
15 | COc1ccc2[nH]c(SCc3ncc(C)c(OC)c3C)nc2c1 [omeprazole-sulfide] (10 µM) | 0.191 | 104% (inactive)
16 | NCCc1cc(O)c(O)cc1O [oxidopamine] (10 µM) | 0.0957 | 102% (inactive)
17 | Nc1nc(=O)c(Br)c(-c2ccccc2)[nH]1 [bropirimine] (10 µM) | 0.109 | 99.5% (inactive)
18 | CCCCC/C=C\C/C=C\C/C=C\CCCCC(=O)O [gamma-linolenic-acid] (10 µM) | 0.0589 | 102% (inactive)
19 | Cc1c(Cl)c(C)[n+]([O-])c(Cl)c1-c1noc(-c2cc(O)c(O)c([N+](=O)[O-])c2)n1 [opicapone] (10 µM) | 0.125 | 102% (inactive)
20 | COc1ccc(/C=C/C(=O)O)cc1 [trans-4-methoxycinnamic-acid] (10 µM) | 0.07 | 106% (inactive)
21 | CCC(=O)OCC(=O)[C@@]1(OC(=O)CC)[C@@H](C)C[C@H]2[C@@H]3CCC4=CC(=O)C=C[C@]4(C)[C@@]3(Cl)[C@@H](O)C[C@@]21C [beclomethasone-dipropionate] (10 µM) | 0.126 | 105% (inactive)
22 | COC(=O)CCc1ccc(OCC(O)CNC(C)C)cc1 (stereo unspecified) [esmolol] (10 µM) | -0.00906 | 116% (inactive)
23 | CCCn1c(=O)c(C)cn2nc(N)nc12 (10 µM) | 0.276 | 96.5% (inactive)
24 | O=C1c2ccccc2C(Cc2ccncc2)(Cc2ccncc2)c2ccccc21 (10 µM) | -0.0398 | 98% (inactive)
25 | CC(=O)Nc1ncc([N+](=O)[O-])s1 [nithiamide] (10 µM) | 0.0207 | 90% (inactive)
26 | COc1ccc(CNC(=O)c2sc3nc(C)cc(C)c3c2N)cc1 (10 µM) | -0.0124 | 104% (inactive)
27 | CN1CCN(CC(=O)N2c3ccccc3C(=O)Nc3cccnc32)CC1 [pirenzepine] (10 µM) | -0.00972 | 108% (inactive)
28 | COc1ccc(OC)c(C(O)C(C)N)c1 (stereo unspecified) [methoxamine] (10 µM) | -0.12 | 108% (inactive)
